Compound activity: PubChem, several laboratories
Most compounds without a hit are left out; they make up all but 3.3% or so of the library.
Mcl1-Noxa inh – Mcl-1/Noxa interaction inhibition; 220,000 tested, 1.5% active; TR-FRET Mcl-1/Noxa peptide binding, 2 h; inhibition, % at 21.7 µM; Q07820; AID 1022;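 active = compounds that cut the protein-peptide binding signal by more than 50% relative to plate controls in a single-dose test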;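 note: His-tagged Mcl-1 with rhodamine Noxa BH3 peptide and terbium anti-His antibody; 0% = Mcl-1 plus Noxa peptide wells and 100% = peptide-only wells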
14-3-3 Bad PPI – disrupts binding of bovine 14-3-3 zeta to phospho-Bad peptide | P63103 | TR-FRET 14-3-3zeta/Dy647-pBad peptide displacement, 1 h | inhibition, % at 21.7 µM | 220,000 tested, 0.71% active | AID 781;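 active = inhibition above about 70%, limit read from the data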;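 note: 0% = full 14-3-3 plus peptide FRET controls and 100% = background without 14-3-3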
Target sequence (P63103 whole entry, looked up): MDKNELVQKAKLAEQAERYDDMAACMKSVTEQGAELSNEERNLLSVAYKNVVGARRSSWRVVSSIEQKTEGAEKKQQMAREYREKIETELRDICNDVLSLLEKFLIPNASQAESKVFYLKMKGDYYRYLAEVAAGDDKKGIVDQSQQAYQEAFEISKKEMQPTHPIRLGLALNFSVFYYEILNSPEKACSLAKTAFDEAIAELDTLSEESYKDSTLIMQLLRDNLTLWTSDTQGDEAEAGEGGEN
p47phox inh – inhibitors of human p47phox binding | P14598 | p47phox/p22phox peptide binding, fluorescence polarization, 2 h | inhibition, % at 24.7 µM | 220,000 tested, 0.53% active | AID 1274;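 note: 0% = p47phox with labelled peptide and 100% = labelled peptide alone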
Mcl1-Bid inh – disrupts binding of human Mcl-1 to Bid peptide; Q07820; TR-FRET Mcl-1/Bid-Dy647 peptide binding, 1536-well; inhibition, % at 21.7 µM; 220,000 tested, 0.97% active; AID 1021;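 active = compounds that cut the binding signal by more than half at the single screening dose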;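 note: His-tagged Mcl-1 with europium anti-His antibody binding Bid BH3 peptide; 0% = Mcl-1 plus peptide wells and 100% = peptide-only wells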
eIF4E 4G PPI – blocks eIF4E binding to eIF4G. P63073+Q04637. TR-FRET eIF4E-eIF4GI(517-606) binding, 2 h. inhibition, % at 21.7 µM. 220,000 tested, 0.37% active. AID 782;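 note: 0% = full FRET control wells and 100% = background wells lacking eIF4GI fragment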
Bim-Mcl-1 – inhibitors of Bim-Mcl-1 interaction, human; inhibition, % at 10 µM; Q07820; AID 1009; 190,000 tested, 0.1% active; Bead-based flow cytometry, Bim peptide-Mcl-1 binding; in the data active = inhibition above about 40%;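 note: 0% = no compound tracer wells and 100% = peptide blocker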
Starred values were filed as active, the others as inactive; . = no result given.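 Rule for the calls, unless noted: active = inhibition above about 30% (limit read from the data); inactive = the rest.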

SMILES	Mcl1-Noxa inh	14-3-3 Bad PPI	p47phox inh	Mcl1-Bid inh	eIF4E 4G PPI	Bim-Mcl-1
Cc1cc(C(=O)N/N=C/c2ccc([N+](=O)[O-])o2)c(C)o1	15.3	0.7	56.4*	-19.7	11.4	.
Cc1nc(Sc2ccc(Br)cc2)c(C#N)c(C)c1[N+](=O)[O-]	-0.9	-7.4	-1.3	3.6	5.2	.
O=C(NNc1c(Cl)cccc1Cl)c1cccs1	8.2	91.3*	-4.5	2.9	5.0	.
Nc1nc2c(s1)CCc1c-2cnn1-c1ccccc1	45.1	-0.5	-1.8	-23.9	39.4*	8.0
O=C(CSc1nc2ncccc2[nH]1)c1ccc2c(c1)OCO2	9.2	12.1	-3.7	1.8	-0.2	.
CCn1c(SCc2nc3cc(OC)c(OC)cc3c(=O)[nH]2)nc2ccccc21	-6.7	8.1	-11.2	-50.1	-1.3	3.0
Cc1cccc(Nc2sc(C(=O)c3cc4cc(Cl)ccc4o3)c(N)c2C#N)c1	67.8*	66.6	5.8	65.8*	4.0	.
Cc1cnn(Cc2cccnc2)c1N	4.5	-1.5	-12.3	-153.5	4.0	.
CCn1c2ccccc2c2cc(NC(=O)c3coc(=O)c(Br)c3)ccc21	69.3*	49.7	-44.5	38.1	22.3	.
CCOC(=O)c1c(C)oc2c1c(C(c1cccnc1)N1CCCCC1)c(O)c1ccccc12 (centres undefined)	98.4*	18.6	-6.1	59.7*	-2.0	0.0
OC1CCCN(Cc2ccc3ccc4cccc5ccc2c3c45)C1 (centres undefined)	-21.6	-4.4	-5.3	3.7	2.2	0.0
Cc1cc(=O)oc2cc(OC(C)C(=O)N3CCOCC3)ccc12 (centres undefined)	-5.0	-4.3	-71.0	-0.1	0.2	-1.0
COC(=O)c1ccc(N2C(=O)C3CC=CC(C)C3C2=O)cc1 (centres undefined)	-3.0	-15.8	-9.5	-28.1	-0.7	-1.0
COc1cc(N=c2ssnc2Cl)cc(OC)c1	.	48.4	10.7	-6.4	63.1*	-14.0
O=C(Nc1ccc([N+](=O)[O-])cc1)c1cc(-c2ccccn2)nc2c(Cl)cccc12	48.7	70.7*	-6.2	42.4	15.2	5.0
COc1ccc(CN2CCSCC2)cc1O	18.1	76.4*	5.3	-6.9	-9.5	-1.0
CN(C)C(=O)CCSc1nnc(-c2ccco2)o1	8.9	0.2	-1.4	-29.7	5.5	-1.0
NS(=O)(=O)c1ccc(CCNC(=O)c2ccc(C#CC3(O)CCCCC3)cc2)cc1	15.0	-4.6	-6.5	-0.7	-2.1	0.0
O=C(/C=C/c1cccc([N+](=O)[O-])c1)Nc1cccc(NC(=O)c2cccs2)c1	3.9	-4.8	-14.2	-13.4	0.3	3.0
O=C(NCCO)c1ccc2nc(-c3ccco3)c(-c3ccco3)nc2c1	92.2*	-4.3	-7.8	-28.0	6.2	14.0
S=c1nc[nH]c2c1ncn2C1CCCC1	-11.1	-2.3	-8.1	-31.0	-1.7	.
CCC(=O)OCCNc1cc(SCCC(=O)OC)c2nonc2c1[N+](=O)[O-]	14.8	6.5	-5.5	-4.0	-5.0	-1.0
Cc1cc(-c2csc(NCc3ccccc3)n2)c(C)n1C	69.0*	97.9*	18.2	3.9	12.0	2.0
O=C1COc2ccc(N3C(=O)C=CC3=O)cc2N1	56.7*	-0.5	-2.9	-35.1	2.1	-3.0
CCOc1ccccc1CN(CCc1ccc2c(c1)OCO2)Cc1ccccn1	4.0	72.2*	-0.2	25.8	-3.9	.
SMILES	Mcl1-Noxa inh	14-3-3 Bad PPI	p47phox inh	Mcl1-Bid inh	eIF4E 4G PPI	Bim-Mcl-1
O=C(Nc1cccc(S(=O)(=O)NC2=NCCCCC2)c1)c1cc(-c2ccncc2)nc2ccccc12	54.5*	2.6	-7.4	-6.9	-0.6	0.0
O=C(CN1c2cccc3cccc(c23)S1(=O)=O)Nc1ccc(S(=O)(=O)N2CCOCC2)cc1	43.0	4.6	-48.4	-64.3	22.8	-1.0
CN=c1scc(C)n1/N=C/c1cc(Br)c(O)c(Br)c1	29.1	5.7	-2.7	-12.3	7.2	1.0
O=c1oc(-c2ccco2)nc2ccccc12	28.9	-15.1	5.3	4.7	2.0	-3.0
CCC(C)[C@H](NC(=O)NC(C)C)C(=O)O (some centres undefined)	-3.9	0.1	-5.2	5.8	-4.0	-1.0
COc1ccc(Br)cc1C(=O)Nc1ccc(C(=O)O)cc1	1.0	2.9	1.2	2.4	0.9	-7.0
